# This is part of a sample that, as a whole, favours compounds with a hit. Of some 83,000 tested, about 20% had one in any assay.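 A percent growth of 40 corresponds to 60% growth inhibition; 0 means no net growth; -100 means all cells died. Active threshold: below 10.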 A number with no mark means an inactive call. Active and inactive are the calls of the source.
# System: COLO 205 colon
# Assay: NCI-60 one-dose screen, 48 h (100 = growth as untreated, 0 = no growth, -100 = all killed)
# Conditions: 10 µM unless noted
# Experimental: Cells are grown in 96 well plates and exposed to the test compound for 48 hours. Compounds are tested at a single concentration, which is 10^-5 M for most compounds. The reported endpoint is percent growth (GI% or GIPRCNT), where numbers from 0 - 100% represent growth inhibition, and numbers from -100% - 0 represent cell death. For example, a value of 40 represents 60% growth inhibition. A value of 0 means no net growth occurred over the course of the experiment. A value of -40 indicates 40% of cells at the beginning of the experiment died by the end of the experiment. A value of -100 means all cells are dead at the end of the experiment.
# NCI-60 Human Tumor Cell Lines Screen was performed using the standard one-dose NCI protocol, which is described in more detail at https://dtp.cancer.gov/discovery_development/nci-60/default.htm.
# Compounds with GIPRCNT values below 10 were considered active. Activity score was based on GIPRCNT using the following formula: […]
# Score is 0 for GIPRCNT values of 100 or above, 50 for GIPRCNT values of 0, and 100 for GIPRCNT values of -100.
row,Structure (SMILES),growth
1,CCCCCCCCCCCCCCCCCC1OC[C@H](COC(=O)O[C@@H](C(=O)O[C@H]2C[C@@]3(O)[C@@H](OC(=O)c4ccccc4)[C@@H]4[C@]5(OC(C)=O)CO[C@@H]5C[C@H](O)[C@@]4(C)C(=O)[C@H](OC(C)=O)C(=C2C)C3(C)C)[C@@H](NC(=O)c2ccccc2)c2ccccc2)O1 (stereo not given in full),13.3%
2,O=C(O)C1C(C(=O)O)C2(Cl)C(Cl)=C(Cl)C1(Cl)C2(Cl)Cl.[Hg] (stereo not given),103%
3,C[C@]12C[C@@H](CO)[C@H](O)C[C@@H]1CC[C@@H]1[C@@H]2CC[C@]2(C)[C@@H](O)CC[C@@H]12,108%
4,CCN(CCO)C(Cc1ccccc1)c1ccccc1 (stereo not given),102%
5,c1ccc(Nc2nc(-c3ccccc3)c[se]2)cc1,104%
6,CNC(=O)Oc1ccc(C(C)(C)C)cc1OC(=O)NC,87%
7,CC(CC1CCCCC1)NCc1ccccc1 (stereo not given),103%
8,C=CC[n+]1ccc(-c2cc[n+](CC=C)cc2)cc1,9.91% (active)
9,CC(=O)[C@H]1CC[C@H]2[C@@H]3CC[C@H]4C[C@H](N)CC[C@]4(C)[C@H]3CC[C@]12C,49.3%
10,COc1ccc2c(c1)c(-c1nc(-c3c[nH]c4ncccc34)cs1)cn2CCCCN1CCCCC1,-76.2% (active)
11,Clc1ccc(COC(Cn2ccnc2)c2ccc(Cl)cc2Cl)cc1 (stereo not given),68.8%
12,CN1CC(CNC(=O)OCc2ccccc2)CC2c3cccc4c3c(cn4C)CC21 (stereo not given),-72.5% (active)
13,CC[C@H](C)[C@H](NC(=O)C12C3C4C1C1C2C3C41NC(C)=O)C(=O)N(C)[C@H](C[C@@H](OC(C)=O)c1nc(C(=O)N[C@@H](Cc2ccccc2)C[C@H](C)C(=O)OC)cs1)C(C)C (stereo not given in full),-26.1% (active)
14,OCc1ccc2c(c1)OCO2,108%
15,Fc1ccc(C2=CCNCC2)cc1,103%
16,CCCOC(=O)N[C@H]1CCc2c(Br)c(OC)c(OC)c(OC)c2-c2ccc(SC)c(=O)cc21,-31.9% (active)
17,O=C(Nc1ccc([N+](=O)[O-])cc1)C(Cl)(Cl)Cl,107%
18,COC(=O)[C@@H](C)C[C@H](Cc1ccccc1)NC(=O)c1csc([C@@H](C[C@H](C(C)C)N(C)C(=O)[C@H](C)NC(=O)[C@H]2CCCCN2C)OC(C)=O)n1,-16.2% (active)
19,CCN(CC)CCOC(=O)C(OC(C)C)(c1ccccc1)c1ccccc1,98%
20,CC[CH2][Sn]([Cl])([Cl])[CH2]CC,44.2%

row,Structure (SMILES),growth
1,CCOC(=O)[C@@H](C)C[C@H](Cc1ccccc1)NC(=O)c1csc([C@@H](C[C@H](C(C)C)N(C)C(=O)CNC(=O)[C@H]2CCCCN2C)OC(C)=O)n1,-11.6% (active)
2,Nc1ccc2c(c1)Cc1cc(Br)ccc1-2,117%
3,COC(=O)CCC1=C(C)c2cc3[n-]c(cc4nc(cc5[n-]c(cc1n2)c(CCC(=O)OC)c5C)C=C4C)cc3C.[Cd+2],22.4%
4,COC(=O)[C@@H](C)C[C@H](Cc1cn(C)c2ccccc12)NC(=O)c1csc([C@@H](C[C@H](C(C)C)N(C)C(=O)[C@@H](NC(=O)[C@H]2CCCCN2C)C(C)C)OC(C)=O)n1,-58.9% (active)
5,COc1cc2c(cc1OCCCCn1c(-c3cccs3)nc3ccccc31)N=C[C@@H]1CCCN1C2=O,-73.5% (active)
6,O[C@H](CN1CC1)[C@@H](O)CN1CC1,76.7%
7,O=C(Nc1ccc(Cl)cc1)Nc1nccs1,3.09% (active)
8,O=C1C(N2CC2)=C(N2CC2)C(=O)C(N2CC2)=C1N1CC1,-100% (active)
9,O=C(CC1(O)C(=O)Nc2ccc(Br)cc21)c1ccc(C(=O)NCC2CCC3(CC2)OOC2(CCCCC2)OO3)cc1 (stereo not given),51.4%
10,CCC1(C)CC(CCNCc2ccccc2O)(c2ccc(C)cc2)CCO1 (stereo not given),115%
11,COc1ccc(/C=C\c2cc(OC)c(OC)c(OC)c2)cc1NC(=O)/C=C/c1cc(OC)c(OC)c(OC)c1,42.1%
12,CC[C@H](C)[C@H](NC(=O)[C@H]1CCCCN1C)C(=O)N(C)[C@H](C[C@@H](OC(C)=O)c1nc(C(=O)N[C@@H](Cc2ccccc2)C[C@H](C)C(=O)OC)cs1)C(C)C,-39.7% (active)
13,COc1ccc(S(=O)(=O)Nc2c(/C=C\c3cc(OC)c(OC)c(OC)c3)ccc(OC)c2O)cc1OC,-39.3% (active)
14,C[C@@]1(CCCCCCCCCc2ccc(O)cc2)C[C@]2(C)OC(=O)C[C@@H]2OO1,124%
15,C[C@]12CC[C@H]3[C@@H](CC4SC(N)=NC45C/C(=N/NC(N)=O)CC[C@]35C)[C@@H]1CCC2=O (stereo not given in full),35%
16,Cn1cc(-c2csc(-c3cn(CCN4CCOCC4)c4ccc(F)cc34)n2)c2cccnc21,15.9%
17,COC1OC(CO)C(O)C(O)[CH]1[Hg][O]C(C)=O (stereo not given),98%
18,Clc1cc(N2CC2)nc(N2CC2)n1,81.3%
19,CCOC(=O)[C@@H](C)C[C@H](Cc1ccccc1)NC(=O)c1csc([C@@H](C[C@H](C(C)C)N(C)C(=O)[C@@H](NC(=O)[C@H]2C[C@H](O)CCN2C)C(C)C)OC(C)=O)n1,-61.4% (active)
20,COC(=O)C1CCC(NC(=O)c2csc([C@@H](C[C@H](C(C)C)N(C)C(=O)[C@@H](NC(=O)[C@H]3CCCCN3C)C(C)C)OC(C)=O)n2)CC1 (stereo not given in full),-71.1% (active)

# — PubChem BioAssay (NCI)
